Results filed as inconclusive are left out. Calls of active or inactive are those of the source. Calls come from the whole dose curve; as a rule, active = well fitted inhibition curve with a large enough effect; inconclusive = small, poorly fitted or top-dose-only effect; inactive = flat fitted curve, though single readings scatter.
molecular target: Ferritin light chain (Equus caballus) (UniProt P02791); test: Confirmation Assay for Identification of Novel General Anesthetics; conditions: apoferritin 1-aminoanthracene fluorescence displacement; note: nearly all actives have a fitted effect of over 40% in size
Summary of the method: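 Horse apoferritin (10 uM) pre-loaded with 1-AMA (50% saturated, PBS) exposed to compounds 10 min at room temperature; loss of 1-AMA fluorescence (380/535 nm) scaled between free and bound ligand, curves fitted with Hill equation.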
Potency is the fitted concentration of half-maximal effect.

Ferritin light chain (Equus caballus), sequence (P02791 2-175 limits assumed): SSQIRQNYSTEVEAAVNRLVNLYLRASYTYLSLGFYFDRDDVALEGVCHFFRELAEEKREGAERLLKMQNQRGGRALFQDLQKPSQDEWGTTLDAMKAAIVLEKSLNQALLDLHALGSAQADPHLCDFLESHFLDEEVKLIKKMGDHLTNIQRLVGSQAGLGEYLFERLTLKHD

Potency, active:
Cn1cc(Br)c(C(=O)NC2C3CC4CC(C3)CC2C4)n1 (centres undefined) 10 µM
COc1ccc(CNC(=O)CN2N=C(c3ccc(Cl)cc3)CCC2=O)cc1 20.7 µM
COC(=O)c1ccc(/C=N/NC(=O)CC(=O)NC2CCCCC2)cc1 7.08 µM
COc1cccc(NC(=O)N2CCCCCC2)c1 14.1 µM
CSC(=O)NC12CC3CC(CC(C)(C3)C1)C2 5.62 µM
NC(=O)Nc1ccc(Oc2ncc(C(F)(F)F)cc2Cl)cc1 7.08 µM
Cc1cc(C)cc(C(=O)N2CCCCCC2)c1 20 µM
O=C1NC2(CCCCCC2)Oc2ccccc21 20 µM
CC(C)CCOc1ccc(C2N=C(N)Nc3nc4ccccc4n32)cc1 (centres undefined) 12.6 µM
Fc1ccccc1CNc1ccc(Cl)cc1 11.2 µM
Cc1ccc(NC(=O)N2CCCCCC2)c(C)c1 15.8 µM
CCN1C(=O)N(c2cccc3ccccc23)C(C)=CC1(C)C 14.1 µM
Fc1ccc(CNc2ccc(CNc3ncn[nH]3)cc2)cc1 17.8 µM
O=C(NC1CCCCC1)N1CCCCCCC1 14.1 µM
O=C(Oc1cccc(O)c1)C1CCCCC1 11.2 µM
COc1ccccc1CC(=O)NC12CC3CC(CC(C3)C1)C2 12.6 µM
Cc1ccc(O)c(NC(=O)CCC2CCCCC2)c1 7.94 µM
O=C(CCN1CCN(CCO)CC1)Nc1ccc(C2CCCC2)cc1 31.6 µM
O=C(CCNc1cccc(Cl)c1)c1cccs1 17.8 µM
O=c1[nH]c(SCC2CCCCO2)nc2ccccc12 (centres undefined) 14.1 µM
O=C(COC(=O)c1cccs1)NC12CC3CC(CC(C3)C1)C2 11.2 µM
Cc1ccccc1Oc1ccccc1N 15.8 µM
O=S(=O)(NCCC1=CCCCC1)c1ccc(F)cc1 8.91 µM
Cc1csc(Nc2ccccc2)n1 35.5 µM
O=[N+]([O-])c1ccc(CNc2ccc(Cl)cc2)s1 22.4 µM
O=C(COC(=O)CC1CC2CCC1C2)Nc1ccc(F)cc1 (centres undefined) 20 µM
COc1cc(C(=O)O[C@@H]2CC3CC[C@]2(C)C3(C)C)ccc1O 14.1 µM
O=C(COC(=O)C1=COCCO1)NC1CCCCCCC1 12.6 µM
O=C(NC1CCCCCCC1)c1ccc(Br)o1 17.8 µM
O=C(COC(=O)c1ccccn1)NC12CC3CC(CC(C3)C1)C2 7.94 µM
CC(=O)Nc1ccc(NCc2ccc(C)s2)cc1 17.8 µM
CCC(CC)C(=O)OCC(=O)NC12CC3CC(CC(C3)C1)C2 10 µM
O=C(O)Cc1csc(Nc2cccc(Cl)c2)n1 12.6 µM
Cc1ccc(S(=O)(=O)NCCC2=CCCCC2)cc1C(N)=O 7.08 µM
COc1ccc(NC(C)c2ccccc2)cc1 (centres undefined) 15.8 µM
COc1ccc(CNc2ccc(C)c(C)c2)cc1 15.8 µM
CC1(C)CC(=O)c2c(noc2-c2ccccc2)C1 17.8 µM
Cc1ccc(NCc2cccnc2)c(Br)c1 8.91 µM
CC1CCCCC1NC(=O)COC(=O)c1ccc(N(C)C)cc1 (centres undefined) 11.2 µM

— PubChem BioAssay AID489008 (National Center for Advancing Translational Sciences (NCATS), 2010)
